Screening results (PubChem BioAssay)
MIN6 prolif – induces beta-cell replication in MIN6 cells; AID 2380; 0.29% of 330,000 active; proliferation, % at 10 µM; MIN6 cells proliferation, ATPlite luminescence, 48 h; cells starved in 0.2% serum; 100% = growth in 10% serum;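 active = compounds whose signal lies at least 3.5 SD above the mean of all wells on their plate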
APOBEC3G inh – blocks human APOBEC3G single-stranded DNA deamination; Q9HC16; recombinant A3G, ssDNA deamination FAM/TAMRA fluorescence; inhibition, % at 20 µM; 0.28% of 330,000 active;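 active = inhibition of at least 40% at 20 µM, with no more than 30% in the related APOBEC3A deaminase screen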
Target sequence (Q9HC16 whole entry, looked up): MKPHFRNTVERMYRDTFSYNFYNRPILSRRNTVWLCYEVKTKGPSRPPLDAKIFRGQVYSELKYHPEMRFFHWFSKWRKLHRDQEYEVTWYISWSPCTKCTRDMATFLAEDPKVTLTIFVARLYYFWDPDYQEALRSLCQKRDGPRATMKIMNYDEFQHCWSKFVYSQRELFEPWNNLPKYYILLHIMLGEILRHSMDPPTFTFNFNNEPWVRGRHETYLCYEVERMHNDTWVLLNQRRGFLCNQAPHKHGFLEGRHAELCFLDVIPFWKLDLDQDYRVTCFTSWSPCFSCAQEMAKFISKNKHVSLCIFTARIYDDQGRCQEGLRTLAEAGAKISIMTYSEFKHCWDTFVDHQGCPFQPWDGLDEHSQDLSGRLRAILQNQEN
APOBEC3A inh – human APOBEC3A DNA deaminase inhibition | recombinant A3A, FAM/TAMRA ssDNA deamination fluorescence | inhibition, % at 20 µM | 0.41% of 330,000 active;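 active = at least 40% inhibition at 20 µM here, with at most 30% in a related deaminase screen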
Target sequence (P31941 whole entry, looked up): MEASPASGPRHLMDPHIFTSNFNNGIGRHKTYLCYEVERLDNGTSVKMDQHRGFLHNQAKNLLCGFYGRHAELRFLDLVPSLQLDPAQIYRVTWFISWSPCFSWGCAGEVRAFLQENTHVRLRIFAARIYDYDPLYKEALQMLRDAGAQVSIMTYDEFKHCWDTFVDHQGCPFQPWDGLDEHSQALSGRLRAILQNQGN
A1 inh – inhibitors of the anti-apoptotic protein A1, read as caspase activation | caspase activation, % (no concentration beside the values) | AID 2462 | 0.066% of 330,000 active | MEF A1-2A-BIM cells, Caspase-Glo 3/7 luminescence, 3 h; percent of clofoctol response, vehicle zero;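 active = over half of replicate activation scores above 10%, or exactly half above 10 with the replicate mean above 10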
APOBEC3A confirm – APOBEC3A (human) deaminase inhibition, confirmed; 63% of 1,400 active; recombinant A3A, ssDNA deaminase UDG fluorescence assay; shares compounds with APOBEC3A inh; inhibition, % at 20 µM;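 active = inhibition reaching a set limit, 80% of the first screen's cutoff, at 20 µM in any replicate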
UDG A3A counter – UDG inhibition in APOBEC3A counter-screen; shares compounds with APOBEC3A inh; UDG counterscreen, FAM/TAMRA uracil oligo fluorescence; inhibition, % at 20 µM; 1,000 tested, under 10 active; call rule not given here
Numbers stand for hits. An excerpt weighted towards active compounds, which were near 1.1% of everything screened.

Screening CCOc1ccccc1C(=O)NCC(=O)OCC(=O)c1c(N)n(C)c(=O)n(C)c1=O returned MIN6 prolif inactive, APOBEC3G inh inactive, APOBEC3A inh inactive and A1 inh inactive.
For CCc1ccc(NS(=O)(=O)c2ccc(C)c(C(=O)N3CCOCC3)c2)cc1 the results were MIN6 prolif inactive, APOBEC3G inh inactive, APOBEC3A inh 75, A1 inh inactive, APOBEC3A confirm 91 and UDG A3A counter inactive.
CCN(C(=O)c1ccco1)c1nnc(-c2ccc(OC)cc2)s1 was read as MIN6 prolif inactive, APOBEC3G inh inactive, APOBEC3A inh inactive and A1 inh inactive.
COc1cccc(/C=N/n2c(COc3ccccc3)n[nH]c2=S)c1 was read as MIN6 prolif inactive, APOBEC3G inh inactive, APOBEC3A inh inactive and A1 inh inactive.
O=C(O)c1cccc(-n2c(/C=C/c3ccccc3)nc3ccccc3c2=O)c1 was read as MIN6 prolif inactive, APOBEC3G inh inactive, APOBEC3A inh inactive and A1 inh inactive.
CSc1nc2ccc(NC(=O)c3ccc(=O)[nH]c3)cc2s1 was read as MIN6 prolif inactive, APOBEC3G inh inactive, APOBEC3A inh 41.9, A1 inh inactive and APOBEC3A confirm inactive.
CCCn1c(=O)c2sccc2n2c(CCCC(=O)NCc3ccco3)nnc12 was read as MIN6 prolif inactive, APOBEC3G inh inactive, APOBEC3A inh 46, A1 inh inactive and APOBEC3A confirm 34.
COCCN1C(=O)N[C@@H](c2ccccc2)[C@@H](C(=O)OC)[C@H]1C was read as MIN6 prolif inactive, APOBEC3G inh inactive, APOBEC3A inh inactive and A1 inh inactive.
COC(=O)c1cc(NC(=O)Cc2cccs2)cc(C(=O)OC)c1 was read as MIN6 prolif inactive, APOBEC3G inh inactive, APOBEC3A inh 64, A1 inh inactive and APOBEC3A confirm 48.
`Cc1ccc(/C=N\NC(=O)CNC(=O)C23CC4CC(CC(C4)C2)C3)o1` gave MIN6 prolif inactive, APOBEC3G inh inactive, APOBEC3A inh inactive and A1 inh inactive.
`C[n+]1c(/C=C/c2ccc3c(c2)OCO3)ccc2ccccc21` gave MIN6 prolif inactive, APOBEC3G inh inactive, APOBEC3A inh 86.0, A1 inh inactive, APOBEC3A confirm 86.6 and UDG A3A counter inactive.
`C[n+]1cc(C(=O)N2CCCCC2)ccc1/C=C/c1c[nH]c2ccccc12` gave MIN6 prolif inactive, APOBEC3G inh inactive, APOBEC3A inh 75.1, A1 inh inactive, APOBEC3A confirm 72.6 and UDG A3A counter inactive.
For O=C(NN1CCOCC1)c1ccc(S(=O)(=O)N2CCCCC2)cc1 the results were MIN6 prolif inactive, APOBEC3G inh inactive, APOBEC3A inh inactive and A1 inh inactive.
COc1ccc2[nH]cc(CCNC(=O)c3ccc4ccccc4n3)c2c1 was read as MIN6 prolif inactive, APOBEC3G inh inactive, APOBEC3A inh inactive and A1 inh inactive.
Screening COc1ccc(NS(=O)(=O)c2ccc3c(c2)[C@H]2C=CC[C@H]2[C@@H](c2ccc(C(=O)O)cc2)N3)cc1 returned MIN6 prolif inactive, APOBEC3G inh inactive, APOBEC3A inh 48.7, A1 inh inactive, APOBEC3A confirm 29.3 and UDG A3A counter inactive.
Screening CCCN(C(=O)CSCc1ccc(Cl)cc1)c1c(N)n(Cc2ccccc2)c(=O)[nH]c1=O returned MIN6 prolif inactive, APOBEC3G inh inactive, APOBEC3A inh inactive and A1 inh inactive.
`O=C(NCc1ccc2c(c1)OCO2)c1cc(=O)[nH]c2ccccc12` gave MIN6 prolif inactive, APOBEC3G inh inactive, APOBEC3A inh inactive and A1 inh inactive.
`Cc1cccc(C)c1NC(=O)C(C)Sc1n[nH]c(-c2ccncc2)n1` (stereo not drawn) gave MIN6 prolif inactive, APOBEC3G inh inactive, APOBEC3A inh 82, A1 inh inactive, APOBEC3A confirm inactive and UDG A3A counter inactive.
Screening O=C(NC1CCN(S(=O)(=O)c2cccc(F)c2)CC1)c1cccc(F)c1 returned MIN6 prolif inactive, APOBEC3G inh inactive, APOBEC3A inh inactive and A1 inh inactive.
For O=S(=O)(Nc1ccon1)c1ccc(Br)s1 the results were MIN6 prolif inactive, APOBEC3G inh inactive, APOBEC3A inh 76, A1 inh inactive, APOBEC3A confirm inactive and UDG A3A counter inactive.
For Cc1ccc(Cl)c(OCC(=O)Nc2cccnc2)c1 the results were MIN6 prolif inactive, APOBEC3G inh inactive, APOBEC3A inh 44, A1 inh inactive and APOBEC3A confirm inactive.
`Cn1c(=O)c2ncn(CC(=O)NC3CCCCCC3)c2n(C)c1=O` gave MIN6 prolif inactive, APOBEC3G inh inactive, APOBEC3A inh 43.0, A1 inh inactive and APOBEC3A confirm inactive.
CC(C)COC(=O)N1CCCC1C(=O)Nc1nccs1 (stereo not drawn) was read as MIN6 prolif inactive, APOBEC3G inh inactive, APOBEC3A inh 53.9, A1 inh inactive and APOBEC3A confirm inactive.
Screening COCCn1c(Br)nc2c1c(=O)n(C)c(=O)n2C returned MIN6 prolif inactive, APOBEC3G inh inactive, APOBEC3A inh 48, A1 inh inactive, APOBEC3A confirm inactive and UDG A3A counter inactive.
`CN1CCCN(C(=O)CNC(=O)c2ccccc2Br)CC1` gave MIN6 prolif inactive, APOBEC3G inh inactive, APOBEC3A inh inactive and A1 inh inactive.
`Cc1cc(/C=N/NC(=O)c2cccc(N(C)C)c2)c(C)n1-c1cc(C(=O)O)cc(C(=O)O)c1` gave MIN6 prolif inactive, APOBEC3G inh inactive, APOBEC3A inh 66, APOBEC3A confirm 65 and UDG A3A counter inactive.
`CC(C)CCN(C(=O)c1ccncc1)c1c(N)n(Cc2ccccc2)c(=O)[nH]c1=O` gave MIN6 prolif inactive, APOBEC3G inh inactive, APOBEC3A inh inactive and A1 inh inactive.
COc1ccccc1NC(=O)C(C)N1C(=O)C2CCCCC2C1=O (stereo not drawn) was read as MIN6 prolif inactive, APOBEC3G inh inactive, APOBEC3A inh inactive and A1 inh inactive.
`CC(Sc1nnc(-c2cccnc2)o1)C(=O)NC1CCCC1` (stereo not drawn) gave MIN6 prolif inactive, APOBEC3G inh inactive, APOBEC3A inh inactive and A1 inh inactive.
`Cc1ccc(C)c(NC(=O)C2CC(O)CN2C(=O)Oc2ccccc2)c1` (stereo not drawn) gave MIN6 prolif inactive, APOBEC3G inh inactive, APOBEC3A inh 54, A1 inh inactive, APOBEC3A confirm 41 and UDG A3A counter inactive.
For Cc1ccc(C(=O)NCCC(=O)Nc2ccccc2C)cc1 the results were MIN6 prolif inactive, APOBEC3G inh inactive, APOBEC3A inh inactive and A1 inh inactive.
For Cc1cc(C(=O)NC(C)CCC(C)C)c2ccccc2n1 (stereo not drawn) the results were MIN6 prolif inactive, APOBEC3G inh inactive, APOBEC3A inh 46, A1 inh inactive and APOBEC3A confirm inactive.
